Consider 39 molecules from PubChem BioAssay (NCI).

This is part of a sample that, as a whole, favours compounds with a hit. Of some 79,000 tested, about 15% had one in any assay. The source made the active and inactive calls. No stated cut-off is given here; in the data, active means growth inhibition above about 70%; inactive means the rest.

The assay in a line: NCI Yeast Anticancer Drug Screen. Data for the bub3 strain (AID 167). Conditions: S. cerevisiae bub3 mutant strain, at 50.0 µM, stronger effect = higher value. In a few lines:
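Screening used yeast with an engineered genetic alteration affecting cell cycle control. Compound-exposed cultures were compared with vehicle cultures, and reduced growth was taken as inhibition.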
For the molecule `c1ccc(B2OCC(C3OB(c4ccccc4)OC4COB(c5ccccc5)OC43)O2)cc1` (centres undefined), the growth inhibition is -23.2% (inactive).

As to `Cn1c(=O)c(-c2ccccc2)cc2ccccc21`, the growth inhibition is -1.15% (inactive).

Take `CCOC(=O)c1ccc(-c2ccccc2)cc1`: the growth inhibition is -12.2% (inactive).

In the case of `N#Cc1c(N)c(C(=O)O)nn(-c2cccc(C(F)(F)F)c2)c1=O`, the growth inhibition is -11.2% (inactive).

Consider `O/N=C1/CCCCCC1NO` (centres undefined), for which the growth inhibition is -18.1% (inactive).

Regarding `NCCC1([N+](=O)[O-])CCNCC1`, the growth inhibition was -5.3% (inactive).

For `O=C(NCc1ccccc1)C1C2C=CC(C2)C1C(=O)NCc1ccccc1` (centres undefined), the growth inhibition is 18.1% (inactive).

For `Nc1ccc[nH]c1=O`, the growth inhibition is 20.7% (inactive).

As to `CC(C)(C)c1ccc(OCCCl)c(Cl)c1`, the growth inhibition is 0.75% (inactive).

Take `COC(=O)c1cc(C)cc(N(c2ccccc2[N+](=O)[O-])S(=O)(=O)c2ccc(C)cc2)c1C`: the growth inhibition was -10.3% (inactive).

As for `Cc1ccc(N=c2cc(-c3ccccc3)oc3ccccc23)cc1`, the growth inhibition is 12.7% (inactive).

Consider `COc1cc(C)c(C(=O)c2ccccc2NS(=O)(=O)c2ccc(C)cc2)cc1OC`, for which the growth inhibition was -2.95% (inactive).

Consider `C[n+]1nc([O-])oc1-c1ccccc1`, for which the growth inhibition is -4.6% (inactive).

Regarding `Cn1ncc2c(=O)[nH]c(=S)[nH]c21`, the growth inhibition is -2.3% (inactive).

For the molecule `Cc1ccc(S(=O)(=O)C(Sc2ccccc2)=S=NC(C)(C)C)cc1`, the growth inhibition is 81.8% (active).

Consider `CCOc1c(N=Nc2ccccc2C)c(-c2ccccc2)nn1C(N)=S`, for which the growth inhibition is -3.5% (inactive).

As for `C(=N\N1CCN(/N=C/c2ccc3ccccc3n2)CC1)/c1ccc2ccccc2n1`, the growth inhibition was 1.5% (inactive).

Consider `NC(=S)c1ccccn1`, for which the growth inhibition is 2.4% (inactive).

Turning to `CC(=O)CCCCCCCCCCCCCC(C)=O`, the growth inhibition was 6.25% (inactive).

For the molecule `CCOC(=O)/C=C/C(=O)O.[Cu+2]`, the growth inhibition was -17.2% (inactive).

`CCCCCCC1OCCC(C)O1` (centres undefined): the growth inhibition was -22.4% (inactive).

With `O=C(O)c1c(Br)c(Br)c(Br)c(Br)c1C(=O)Nc1ccc(Cl)cc1C(F)(F)F`, the growth inhibition is 0.3% (inactive).

For the molecule `Cc1cc(C)nc(N)n1`, the growth inhibition is -1.9% (inactive).

Regarding `C(=NCc1ccccc1)c1ccccc1-c1ccccc1C=NCc1ccccc1`, the growth inhibition is 97.2% (active).

Turning to `CC(C)CCCC(C)C1CCC2C3CC(=O)C4C=CCCC4(C)C3CCC12C` (centres undefined), the growth inhibition was 2.65% (inactive).

Consider `O=C(CC(=O)C(=O)CC(=O)OCc1ccccc1)OCc1ccccc1`, for which the growth inhibition is -21.3% (inactive).

Take `CCOc1c(N=Nc2ccccc2Cl)c(-c2ccccc2)nn1C(N)=S`: the growth inhibition is -3.95% (inactive).

Take `Brc1nccs1`: the growth inhibition is -9.05% (inactive).

For `Cc1ccc(S/C=C/C(=O)Nc2ccccc2)cc1`, the growth inhibition is 2.85% (inactive).

On to `c1ccc2c(c1)ncc1cc3c(cc12)[nH]c1ccccc13`, for which the growth inhibition was -10.4% (inactive).

On to `Nc1nc(SCc2ccccc2)c2ncn(C3CC(O)C(CO)O3)c2n1` (centres undefined), for which the growth inhibition is -1.45% (inactive).

In the case of `S=C1SCN(c2ccc3c(c2)OCO3)CN1c1ccc2c(c1)OCO2`, the growth inhibition is -1.05% (inactive).

As to `C[Si](C)(CNCCN)O[Si](C)(C)CNCCN`, the growth inhibition is 5.9% (inactive).

With `O=C(CCC(CCC(=O)c1ccccc1)[N+](=O)[O-])c1ccccc1`, the growth inhibition is 14.2% (inactive).

For `Cc1nc(-c2ccccc2)oc1-c1ccccc1`, the growth inhibition is 0.05% (inactive).

As for `Clc1ccc(CSc2ccc3nncc(SCc4ccc(Cl)cc4Cl)c3c2)c(Cl)c1`, the growth inhibition is 15.1% (inactive).

For `Cc1cc(C)c2c(SCc3ccc(Cl)cc3Cl)nc(N)nc2n1`, the growth inhibition is 7.1% (inactive).

Turning to `CCCCN1C(=O)c2cc(=O)[nH]c(O)c2C1C` (centres undefined), the growth inhibition is -27.1% (inactive).

In the case of `C1=C(c2ccccc2)CC(c2ccc(-c3ccccc3)cc2)=C1`, the growth inhibition is -10.2% (inactive).
